Data taken from PubChem BioAssay (NCATS).
Inconclusive results are not listed. Activity calls are given as the source filed them. Unless noted, the call rests on the fitted dose curve; in most records, active means well fitted activation curve with a large enough effect in the main read-out, with a control signal flat (not every such curve was filed as active); inconclusive means small, poorly fitted or top-dose-only effect, or effect the other way, or a change in a side signal; inactive means flat fitted curve, though single readings scatter.

System: not listed separately
Assay: Cell Viability - Mesenchymal (AID 546; active means well fitted curve in the direction sought with a large enough effect; an effect the other way counts as inactive or inconclusive;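 further: cells exposed to compound for 40 hours before reading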)
Conditions: mesenchymal cells viability, qHTS; series mostly up to 91.7 µM; activity change, negative = cytotoxicity: at the top concentration
Excerpt: NIH Chemical Genomics Center [NCGC]
NIH Molecular Libraries Screening Centers Network [MLSCN]
National Institutes of Environmental Health Sciences [NIEHS]
National Toxicology Program [NTP]
We have developed a 1536-well cell-based assay for quantitative high throughput screening (qHTS) against a number of cell lines to determine in vitro cytotoxicity of small molecules. This particular assay uses the kidney mesenchymal cell line which is derived from normal human renal glomeruli.
NCGC Assay Protocol Summary:
The CellTiter-Glo luminescent cell viability assay (Promega) is a homogeneous method to measure the number of viable cells in culture. The end point readout of this assay is based on quantitation of intracellular ATP, an indicator of metabolic activity, using the luciferase reaction. Luciferase catalyzes the oxidation of beetle Luciferin to oxyluciferin and light in the presence of ATP. The luminescent signal is proportional to amount of ATP present.
Using the CellTiter-Glo luminescent cell viability assay, the amount of cellular ATP was measured in the kidney mesenchymal cell line with complete culture medium following compound treatment for 40 hours. The assay was performed in opaque white Kalypsys 1536-well plates. In the screen, tamoxifen and doxorubicin were used as positive controls. Library compounds were measured for their ability to cause acute toxicity in the cell line, as reflected by a decrease in intracellular ATP levels, in a concentration-dependent manner. […] AC50 values were determined from concentration-response data modeled with the standard Hill equation.
qHTS protocol for CellTiter Glo kidney mesenchymal cells cellular assay
[Step] [Parameter] [Value] [Description]
1. Reagent; 5 uL; 1000 kidney mesenchymal cells/well
2. Time; 5 hr; 37 °C incubation
4. Controls; 23 nL; Tamoxifen 0.34 uM to 100 uM & Doxorubicin 0.02 nM to 100 uM
5. Time; 40 hr; 37 °C incubation
6. Reagent; 5 uL; CellTiter Glo reagent
7. Time; 20 min; Room Temperature
8. Detection; Luminescence; Viewlux plate reader
Keywords: cell viability, cytotoxicity, Kidney mesenchymal cell line, luminescence, NTPHTS, NTPHTS_NCGC, NIEHS, EPA, DSSTox, MLSMR, MLSCN, NIH Roadmap, qHTS, NCGC

Structure (SMILES) | activity change, negative = cytotoxicity | outcome
NS(=O)(=O)c1cc2c(cc1Cl)NC=NS2(=O)=O | -4.85% (inactive) | –
NC(N)=NC(=O)c1nc(Cl)c(N)nc1N | -12.1% (inactive) | –
NC(=O)c1cnccn1 | 7.51% (inactive) | –
O=c1[nH]cnc2[nH]ncc12 | 3.02% (inactive) | –
CC(=O)Oc1ccccc1C(=O)O | – | inactive
CCCC(CCC)C(=O)O | 7.2% (inactive) | –

Target: 3',5'-cyclic-AMP phosphodiesterase 4B (Homo sapiens) (UniProt Q07343)
Assay: qHTS Assay for Inhibitors of PDE-IV (AID 607); further: % of control where 0% means no effect
Conditions: HEK293 ACTOne CNG channel cells, membrane potential fluorescence; series mostly up to 22.9 µM; activation (PDE inhibition): at the top concentration
How it was run: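 ACTOne HEK293 cells carry a modified cAMP-gated CNG channel and express endogenous PDE4; plated 1000 cells/well, compounds up to 22.9 uM final. Membrane-potential dye fluorescence (ex 535/em 590) was read; parental cells received 10 uM forskolin + 100 uM RO 20-1724.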

3',5'-cyclic-AMP phosphodiesterase 4B (Homo sapiens), sequence (Q07343 whole entry, looked up): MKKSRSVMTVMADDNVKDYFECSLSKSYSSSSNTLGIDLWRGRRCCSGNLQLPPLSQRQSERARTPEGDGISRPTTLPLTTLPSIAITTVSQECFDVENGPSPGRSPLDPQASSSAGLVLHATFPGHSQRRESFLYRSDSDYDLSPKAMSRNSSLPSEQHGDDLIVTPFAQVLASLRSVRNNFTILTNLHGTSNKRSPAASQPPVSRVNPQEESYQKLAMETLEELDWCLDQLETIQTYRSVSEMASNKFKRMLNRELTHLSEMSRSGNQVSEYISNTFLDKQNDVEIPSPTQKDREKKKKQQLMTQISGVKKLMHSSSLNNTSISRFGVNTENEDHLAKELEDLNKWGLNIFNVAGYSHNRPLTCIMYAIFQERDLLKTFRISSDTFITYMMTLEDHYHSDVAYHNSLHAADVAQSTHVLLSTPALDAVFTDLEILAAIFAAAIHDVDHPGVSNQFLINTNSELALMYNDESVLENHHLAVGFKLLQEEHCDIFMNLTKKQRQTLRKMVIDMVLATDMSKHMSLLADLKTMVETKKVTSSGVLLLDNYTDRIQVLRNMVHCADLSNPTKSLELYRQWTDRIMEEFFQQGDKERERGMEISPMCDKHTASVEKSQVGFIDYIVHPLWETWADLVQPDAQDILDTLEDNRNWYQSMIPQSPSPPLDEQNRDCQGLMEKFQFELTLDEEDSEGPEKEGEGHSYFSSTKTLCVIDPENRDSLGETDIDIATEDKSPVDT

Structure (SMILES) | activation (PDE inhibition) | outcome
Cc1cn[nH]c1 | -7.63% (inactive) | –
Cc1ccc2c(c1)C(=O)[C@@]1(O)CCN(c3ccccc3)C1=N2 | 3.27% (inactive) | –
N=c1nc(N2CCCCC2)cc(N)n1O | – | inactive
Cc1oncc1C(=O)Nc1ccc(C(F)(F)F)cc1 | – | inactive
CCOC(=O)N1CCC(=C2c3ccc(Cl)cc3CCc3cccnc32)CC1 | 14.4% (inactive) | –
Cc1cc2c(C(C)C)c(O)c(O)c(C=O)c2c(O)c1-c1c(C)cc2c(C(C)C)c(O)c(O)c(C=O)c2c1O | -4.26% (inactive) | –
NCCc1ccc(O)c(O)c1 | -14.6% (inactive) | –
COc1ccc2nc(S(=O)Cc3ncc(C)c(OC)c3C)[nH]c2c1 (stereo not drawn) | -11.3% (inactive) | –
N[C@@H]1CONC1=O | – | inactive
Cn1cnc([N+](=O)[O-])c1Sc1ncnc2nc[nH]c12 | – | inactive
NS(=O)(=O)c1cc2c(cc1Cl)NC=NS2(=O)=O | – | inactive
NNCCc1ccccc1 | – | inactive
CCCCNc1cc(C(=O)O)cc(S(N)(=O)=O)c1Oc1ccccc1 | – | inactive
NC(N)=NC(=O)c1nc(Cl)c(N)nc1N | – | inactive
CN1CCN(CCCN2c3ccccc3Sc3ccc(C(F)(F)F)cc32)CC1 | – | inactive
CCOC(=O)C1=C[C@@]2(CC)CCCN3CCc4c(n1c1ccccc41)[C@H]32 | 21.2% (inactive) | –
Nc1nc2ccc(OC(F)(F)F)cc2s1 | – | inactive
Nc1ccc(S(=O)(=O)Nc2ccnn2-c2ccccc2)cc1 | – | inactive

Structure (SMILES) | activation (PDE inhibition) | outcome
NC(=O)c1cnccn1 | 6.85% (inactive) | –
CNC[C@H](O)c1cccc(O)c1 | -5.41% (inactive) | –
O=c1[nH]cnc2[nH]ncc12 | -6.81% (inactive) | –
Cc1ccc(N(CC2=NCCN2)c2cccc(O)c2)cc1 | – | inactive
N#Cc1ccc(C(c2ccc(C#N)cc2)n2cncn2)cc1 | 1.03% (inactive) | –
CC(=O)Oc1ccccc1C(=O)O | -11.9% (inactive) | –
Clc1cccc(Cl)c1NC1=NCCN1 | – | inactive
O=C1CCc2cc(OCCCCc3nnnn3C3CCCCC3)ccc2N1 | 26.9% (inactive) | –
C1COC(NC(C2CC2)C2CC2)=N1 | – | inactive
CC(C)(Sc1ccc(CCN(CCCCC2CCCCC2)C(=O)NC2CCCCC2)cc1)C(=O)O | -21.3% (inactive) | –
O=NN(CCCl)C(=O)NCCCl | -13.3% (inactive) | –
NC[C@H](O)c1ccc(O)c(O)c1 | – | inactive
O=c1n(CCCN2CCN(c3cccc(Cl)c3)CC2)nc2ccccn12 | – | inactive
Nc1nc2c(ncn2COCCO)c(=O)[nH]1 | – | inactive
CCCC(CCC)C(=O)O | -4.93% (inactive) | –
Cc1[nH]c(=O)c(C#N)cc1-c1ccncc1 | – | inactive
CCN(c1ccccc1)c1cc(NC)[n+](C)c(C)n1 | 28.4% (inactive) | –

System: not listed separately
Assay: Cellular Toxicity (caspase-3) HepG2 (AID 654; active means well fitted curve in the direction sought with a large enough effect; an effect the other way counts as inactive or inconclusive;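 further: cells exposed to compound for 16 hours before reading; 0% = DMSO alone and 100% = caspase signal from 100 µM tamoxifen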)
Conditions: HepG2 caspase-3 activation, luminescence, 0% = DMSO only, 100% = tamoxifen; series mostly up to 92.2 µM; caspase-3 activation: at the top concentration
How it was run: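 HepG2 cells (1500/well) were treated 16 h at 37 °C in complete medium, then caspase 3/7 activity was read by Caspase-Glo luminescence. Data were normalized to DMSO and 100 uM tamoxifen; AC50 came from Hill-equation fits of qHTS concentration-response.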

Structure (SMILES) | caspase-3 activation | outcome
Cn1cnc([N+](=O)[O-])c1Sc1ncnc2nc[nH]c12 | 0.159% (inactive) | –
NS(=O)(=O)c1cc2c(cc1Cl)NC=NS2(=O)=O | 0.383% (inactive) | –
NC(N)=NC(=O)c1nc(Cl)c(N)nc1N | -1.33% (inactive) | –
NC(=O)c1cnccn1 | 0.0746% (inactive) | –
O=c1[nH]cnc2[nH]ncc12 | -0.109% (inactive) | –
CC(=O)Oc1ccccc1C(=O)O | – | inactive
CCCC(CCC)C(=O)O | 0.0909% (inactive) | –

System: not listed separately
Assay: Cellular Toxicity (caspase-3) Jurkat (AID 655; active means well fitted curve in the direction sought with a large enough effect; an effect the other way counts as inactive or inconclusive;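 further: cells exposed to compound for 16 h at 37 °C before reading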)
Conditions: Jurkat caspase-3 activation, luminescence, DMSO = 0%, tamoxifen = 100%; series mostly up to 92.2 µM; caspase-3 activation: at the top concentration
How it was run: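 Luminescent caspase-3/7 readout (aminoluciferin substrate cleavage) in human T-cell leukemia Jurkat cells after 16 hr compound exposure. Concentration-response normalized to DMSO and 100 uM tamoxifen; AC50 by standard Hill equation.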

Structure (SMILES) | caspase-3 activation | outcome
Cn1cnc([N+](=O)[O-])c1Sc1ncnc2nc[nH]c12 | 5.44% (inactive) | –
NS(=O)(=O)c1cc2c(cc1Cl)NC=NS2(=O)=O | 0.195% (inactive) | –
NC(N)=NC(=O)c1nc(Cl)c(N)nc1N | 1.75% (inactive) | –
NC(=O)c1cnccn1 | -1.3% (inactive) | –
O=c1[nH]cnc2[nH]ncc12 | 0.609% (inactive) | –
CC(=O)Oc1ccccc1C(=O)O | – | inactive
CCCC(CCC)C(=O)O | -0.269% (inactive) | –

System: not listed separately
Assay: Cellular Toxicity (caspase-3) HUV-EC-C (AID 656; active means well fitted curve in the direction sought with a large enough effect; an effect the other way counts as inactive or inconclusive)
Conditions: HUV-EC-C cells, caspase-3 activation (apoptosis), vehicle = 0, 100 µM tamoxifen = 100%; series mostly up to 92.2 µM; caspase-3 activation: at the top concentration
How it was run: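 Luminescent caspase-3/7 activation (aminoluciferin substrate cleavage) in HUV-EC-C cells after 16 hr compound exposure, 37°C. Signal normalized to DMSO basal and 100 uM tamoxifen as 100%; AC50 from concentration-response fitted with the Hill equation.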

Structure (SMILES) | caspase-3 activation | outcome
Cn1cnc([N+](=O)[O-])c1Sc1ncnc2nc[nH]c12 | -4.16% (inactive) | –
NS(=O)(=O)c1cc2c(cc1Cl)NC=NS2(=O)=O | -3.09% (inactive) | –
NC(N)=NC(=O)c1nc(Cl)c(N)nc1N | -0.236% (inactive) | –
NC(=O)c1cnccn1 | 1.82% (inactive) | –
O=c1[nH]cnc2[nH]ncc12 | -2.27% (inactive) | –
CC(=O)Oc1ccccc1C(=O)O | – | inactive
CCCC(CCC)C(=O)O | -0.489% (inactive) | –

System: not listed separately
Assay: Cellular Toxicity (caspase-3) SHSY5Y (AID 657; active means well fitted curve in the direction sought with a large enough effect; an effect the other way counts as inactive or inconclusive;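 further: cells exposed to compound for 16 hours at 37 °C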)
Conditions: SH-SY5Y caspase-3 activation, DMSO zero, 10 µM staurosporine = 100%; series mostly up to 91.7 µM; caspase-3 activation: at the top concentration
How it was run: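 Luminescent caspase-3/7 readout (aminoluciferin release) in SH-SY5Y cells after 16 h compound exposure in complete medium. Activity scaled between DMSO basal and 10 uM staurosporine as 100%; concentration-response fitted to Hill equation for AC50.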

Structure (SMILES) | caspase-3 activation | outcome
Cn1cnc([N+](=O)[O-])c1Sc1ncnc2nc[nH]c12 | 5.77% (inactive) | –
NS(=O)(=O)c1cc2c(cc1Cl)NC=NS2(=O)=O | -0.612% (inactive) | –
NC(N)=NC(=O)c1nc(Cl)c(N)nc1N | -4.09% (inactive) | –
NC(=O)c1cnccn1 | 1.45% (inactive) | –
O=c1[nH]cnc2[nH]ncc12 | 2.18% (inactive) | –
CC(=O)Oc1ccccc1C(=O)O | – | inactive
CCCC(CCC)C(=O)O | 2.86% (inactive) | –

System: not listed separately
Assay: Cellular Toxicity (caspase-3) BJ (AID 658; active means well fitted curve in the direction sought with a large enough effect; an effect the other way counts as inactive or inconclusive;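 further: cells exposed to compound for 16 hours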)
Conditions: BJ fibroblasts, luminescence, normalized: DMSO 0%, staurosporine 100%; series mostly up to 91.7 µM; caspase-3 activation: at the top concentration
How it was run: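 Readout: Caspase-Glo 3/7 luminescence increase in BJ cells after 16 hr treatment at 37 °C. Staurosporine and tamoxifen served as positive controls; AC50 values came from Hill modelling of data normalized to DMSO and 10 uM staurosporine.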

Structure (SMILES) | caspase-3 activation | outcome
Cn1cnc([N+](=O)[O-])c1Sc1ncnc2nc[nH]c12 | 0.317% (inactive) | –
NS(=O)(=O)c1cc2c(cc1Cl)NC=NS2(=O)=O | -0.487% (inactive) | –
NC(N)=NC(=O)c1nc(Cl)c(N)nc1N | 1.1% (inactive) | –
NC(=O)c1cnccn1 | 0.444% (inactive) | –
O=c1[nH]cnc2[nH]ncc12 | 3.22% (inactive) | –
CC(=O)Oc1ccccc1C(=O)O | – | inactive
CCCC(CCC)C(=O)O | -1.55% (inactive) | –

System: not listed separately
Assay: Cellular Toxicity (caspase-3) MRC-5 (AID 659; active means well fitted curve in the direction sought with a large enough effect; an effect the other way counts as inactive or inconclusive;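 further: cells exposed to compound for 16 h at 37 °C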)
Conditions: MRC-5 cells, luminescence, normalized: DMSO 0%, 10 µM staurosporine 100%; series mostly up to 91.7 µM; caspase-3 activation: at the top concentration
How it was run: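 Concentration-dependent caspase 3/7 activation is measured in human normal lung fibroblasts (MRC-5) following 16-hour treatment. AC50 values come from standard Hill-equation modeling of luminescence normalized to DMSO and 10 uM staurosporine.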

Structure (SMILES) | caspase-3 activation | outcome
Cn1cnc([N+](=O)[O-])c1Sc1ncnc2nc[nH]c12 | -1.25% (inactive) | –
NS(=O)(=O)c1cc2c(cc1Cl)NC=NS2(=O)=O | 0.185% (inactive) | –
NC(N)=NC(=O)c1nc(Cl)c(N)nc1N | 2.03% (inactive) | –
NC(=O)c1cnccn1 | -0.38% (inactive) | –
O=c1[nH]cnc2[nH]ncc12 | 0.571% (inactive) | –
CC(=O)Oc1ccccc1C(=O)O | – | inactive
CCCC(CCC)C(=O)O | -0.989% (inactive) | –
